Laboratory results reported in paper PMC5540273 (PLoS ONE, 2017).

Key:
Conditions in all cases: concentration: 1 μM, replicates: in singlicate; n = 1
TESK1 = test system: TESK1
TGFBR1 = test system: TGFBR1
TGFBR2 = test system: TGFBR2
TIE1 = test system: TIE1
TIE2 = test system: T1, TIE2
T1 construct: gene TEK

TLK1 = test system: TLK1
TLK2 = test system: TLK2
TNIK = test system: TNIK
TNK1 = test system: TNK1
TNK2 = test system: TNK2
TNNI3K = test system: TNNI3K
TRKA = test system: T2, TRKA
T2 construct: gene NTRK1

TRKB = test system: TRKB
TRKC = test system: T3, TRKC
T3 construct: gene NTRK3

TRPM6 = test system: TRPM6
TSSK1B = test system: TSSK1B
TSSK3 = test system: TSSK3
TTK = test system: TTK
TXK = test system: TXK
[1] = test system: TYK2(JH1domain-catalytic)
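Note: KINOMEscan kinase panel screen.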

Structure (SMILES) | %Inh (TESK1) [%] | %Inh (TGFBR1) [%] | %Inh (TGFBR2) [%] | %Inh (TIE1) [%] | %Inh (TIE2) [%] | %Inh (TLK1) [%] | %Inh (TLK2) [%] | %Inh (TNIK) [%] | %Inh (TNK1) [%] | %Inh (TNK2) [%] | %Inh (TNNI3K) [%] | %Inh (TRKA) [%] | %Inh (TRKB) [%] | %Inh (TRKC) [%] | %Inh (TRPM6) [%] | %Inh (TSSK1B) [%] | %Inh (TSSK3) [%] | %Inh (TTK) [%] | %Inh (TXK) [%] | %Inh [1] [%]
Cc1cc(-c2ccnc(Nc3cccc(C#N)c3)n2)cc(C)c1O [GSK1440913] | 47 | 0 | 0 | 74 | 0 | 16 | 0 | 68 | 0 | 18 | 25 | 78 | 9 | 39 | 0 | 5 | 7 | 54 | 35 | 60
COc1cccc(C2=C(Nc3cccc(O)c3)C(=O)NC2=O)c1 [SB-390771] | 34 | 19 | 0 | 0 | 0 | 29 | 33 | 0 | 0 | 15 | 21 | 0 | 0 | 46 | 4 | 27 | 9 | 10 | 11 | 21
CSc1ccc(NC2=C(c3ccc(Cl)cc3)C(=O)NC2=O)cc1 [SB-317658] | 20 | 38 | 23 | 42 | 17 | 8 | 18 | 0 | 41 | 0 | 2 | 5 | 0 | 0 | 0 | 3 | 0 | 6 | 23 | 0
Fc1cc(Cl)ccc1Nc1ccnc2cc(-c3ccc(CN4CCSCC4)o3)ccc12 [GW560106] | 17 | 0 | 71 | 1 | 6 | 0 | 0 | 47 | 87 | 75 | 10 | 72 | 28 | 0 | 3 | 0 | 14 | 13 | 82 | 19
CNc1nccc(-c2ccc3c(N)n[nH]c3c2)n1 [GSK2206003] | 31 | 25 | 9 | 15 | 0 | 8 | 1 | 50 | 0 | 17 | 0 | 52 | 23 | 3 | 0 | 0 | 21 | 37 | 11 | 46
Cc1cc(-c2c(-c3ccc(F)cc3)ncn2CCCN2CCOCC2)nc(N)n1 [SB-222517] | 14 | 0 | 0 | 27 | 20 | 0 | 34 | 0 | 26 | 0 | 0 | 0 | 0 | 0 | 15 | 0 | 0 | 48 | 14 | 0
O=C(Nc1c(F)cccc1F)c1cc(C(=O)c2ccccc2F)c[nH]1 [GSK1326180] | 10 | 0 | 6 | 0 | 0 | 0 | 0 | 20 | 8 | 8 | 0 | 27 | 0 | 12 | 0 | 0 | 24 | 6 | 0 | 0
Fc1cc(Cl)ccc1Nc1ccnc2cc(-c3ccc(CN4CCOCC4)o3)ccc12 [GW560109] | 13 | 0 | 83 | 13 | 8 | 0 | 0 | 53 | 81 | 82 | 7 | 42 | 41 | 35 | 35 | 21 | 3 | 21 | 86 | 18
CC(=O)Nc1cn2nc(Oc3cccc(NC(=O)c4cccc(C(F)(F)F)c4)c3)ccc2n1 | 13 | 9 | 0 | 81 | 65 | 0 | 0 | 38 | 68 | 0 | 97 | 0 | 0 | 0 | 0 | 8 | 0 | 29 | 61 | 0
CN1CCN(Cc2ccc(NC(=O)Nc3ccc(N(C)c4ccnc(Nc5ccc(CS(C)(=O)=O)cc5)n4)cc3)cc2)CC1.Cl [GW827654] | 0 | 25 | 81 | 96.9 | 80 | 25 | 0 | 90.9 | 20 | 97.7 | 46 | 91.4 | 92 | 92.5 | 0 | 0 | 47 | 28 | 85 | 97.9
Nc1ncc(-c2ccc3nccc(-c4ccncc4)c3c2)cc1S(=O)(=O)N1CCCCC1 [GSK1693850] | 20 | 0 | 0 | 4 | 0 | 37 | 0 | 10 | 0 | 9 | 1 | 99 | 0 | 0 | 0 | 0 | 7 | 21 | 0 | 4
COc1ccc(C2=C(Nc3cccc(O)c3)C(=O)NC2=O)cc1 [SB-390766] | 12 | 20 | 0 | 0 | 0 | 0 | 4 | 0 | 0 | 5 | 27 | 0 | 41 | 51 | 30 | 8 | 12 | 0 | 8 | 25
CC(C)NCC(Cc1ccccc1)NC(=O)c1cc(Br)c(-c2ccnc3[nH]ccc23)s1.Cl.Cl (stereo not drawn) [GSK1383281] | 47 | 1 | 0 | 69 | 0 | 8 | 13 | 5 | 0 | 0 | 0 | 75 | 64 | 52 | 0 | 32 | 2 | 58 | 79 | 53
Cc1ccc(NC(=O)c2ccc(Cl)c(Cl)c2)cc1-c1ccc(C(=O)Nc2ccncc2)cc1 [GSK1398460] | 29 | 0 | 0 | 0 | 0 | 8 | 6 | 0 | 29 | 19 | 60 | 0 | 0 | 0 | 14 | 20 | 48 | 15 | 0 | 0
CCOc1nccc(-c2c(-c3ccc(F)cc3)ncn2C2CCNCC2)n1 [SB-249175] | 12 | 19 | 11 | 23 | 19 | 0 | 15 | 49 | 21 | 0 | 4 | 47 | 21 | 18 | 18 | 0 | 34 | 0 | 10 | 45
CN(c1ccc(NC(=O)N2CCN(CCCN3CCOCC3)CC2)cc1)c1ccnc(Nc2ccc(CS(C)(=O)=O)cc2)n1.Cl [GW830899] | 9 | 6 | 59 | 0 | 16 | 2 | 0 | 15 | 41 | 12 | 5 | 0 | 0 | 0 | 0 | 3 | 0 | 26 | 38 | 31
O=C1NC(=O)C(c2ccccc2Cl)=C1Nc1cccc(Cl)c1 [SB-342409] | 20 | 4 | 71 | 7 | 0 | 68 | 50 | 0 | 12 | 18 | 98.7 | 0 | 0 | 9 | 13 | 100 | 8 | 0 | 33 | 12
N#CC1(c2cccc(C(=O)Nc3cccc(Oc4ccc5nc(NC(=O)C6CC6)sc5n4)c3)c2)CC1 | 9 | 0 | 0 | 73 | 37 | 0 | 0 | 53 | 76 | 0 | 90.5 | 0 | 7 | 0 | 12 | 0 | 0 | 9 | 86 | 0
